Experimental data reported in PubChem BioAssay AID449762 (Southern Research Specialized Biocontainment Screening …, 2010).
Where “and” joins values, the source holds several entries; their conditions need not be identical. Identical values can stand only once. In all, about 330,000 compounds went through this assay and about 1,900 (0.58%) were called active. Inconclusive results (about 4%) are left out. These entries were drawn from the full list. Results with a measured potency or affinity are listed apart. A number with no mark means an inactive call. No stated cut-off is given here; in the data, inconclusive means inhibition above about 70% without an active follow-up result; inactive means below that.

experiment: M. tuberculosis growth inhibition, HTS (AID 449762);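 further: bacterial growth assessed after seven days of incubation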; settings: M. tuberculosis H37Rv growth inhibition, 7H9 media; at 25 µM; hits give high values

Row | Compound | inhibition
1 | Clc1ccc(CN2C3=NCCN3c3ccccc32)cc1Cl | -11.7%
2 | CCOc1cccc(-c2c(C(=O)N/N=C/c3sccc3C)nnn2-c2nonc2N)c1 | 3.18%
3 | CCc1ccc(NC(=O)CSc2nc3ncc(Br)cc3[nH]2)cc1 | 49.8%
4 | O=C(CSc1nc2ncccc2[nH]1)Nc1ccc2c(c1)OCO2 | -7.9%
5 | N#Cc1ccccc1OCc1cccc(S(=O)(=O)N2CCOCC2)c1 | -6.86%
6 | OCCN(CC#CC(O)(c1ccccc1)C1CCCC1)CCO (centres undefined) | 3.68%
7 | Cn1c(CCn2ccccc2=O)nc2cc(NC(=O)COc3ccccc3)ccc21 | 0.17%
8 | CCCC(=O)N1CCCC(c2nc(-c3cccc(OC)c3)no2)C1 (centres undefined) | -8.11%
9 | COc1ccc(N2CCN(C(=O)c3ccc(Oc4ccc(C(F)(F)F)cn4)cc3)CC2)cc1 | 10.5%
10 | O=C(c1ccc(Oc2ccc(C(F)(F)F)cn2)cc1)N1CCN(c2ccccc2)CC1 | 46.7%
11 | Cc1ccc(S(=O)(=O)N2CCCCC2)cc1NC(=O)COC(=O)c1ccccc1F | -3.82%
12 | CCOc1ccc(NC(=O)CN(C)C(=O)c2c(-c3ccccc3Cl)noc2C)cc1OCC | 1.46%
13 | COc1ccccc1-n1cnnc1SCC(=O)Nc1cc(C)on1 | -1.02%
14 | COC(=O)c1c(C(=O)OC)c2n(c1C)CCC2 | -2.13%
15 | Cc1cc(C)c2ccc(N)nc2c1O | -11.8%
16 | Cc1cc(C)c2ccc(C(=O)O)nc2c1O | -5.39%
17 | CCOc1ccc2[nH]cc(C(=O)N3CCN(CC)CC3)c(=O)c2c1 | 5.18%
18 | COc1ccc(-c2noc(CCCC(=O)Nc3ccc(C(N)=O)cc3)n2)cc1 | -3.01%
19 | Cc1cccc(-c2noc(CCC(=O)Nc3ccc(C(N)=O)cc3)n2)c1 | 4.71%
20 | Cc1ccc(C)c(S(=O)(=O)N2CCN(C(=O)CCc3c[nH]c4ccccc34)CC2)c1 | -3.94%
21 | CSc1nsc(/C=C/Nc2ccc(C)cc2)c1C#N | 18.6%
22 | CSc1nsc(/C=C/Nc2ccc(F)cc2F)c1C#N | 7.19%
23 | O=c1c2cnn(-c3ccccc3)c2ncn1Cc1cccc(Cl)c1 | 0.84%
24 | O=C(COc1ccccc1)Nc1ncccn1 | -7.9%

Row | Compound | inhibition
25 | NNC(=O)COc1cccc(Oc2ccccc2)c1 | 7.98%
26 | Cc1ccc2c(c1)C1(OCCCO1)C(=O)N2CC#N | -7.17%
27 | O=S(=O)(Cc1cc(N2CCOCC2)nc(-c2ccccn2)n1)c1ccccc1 | 5.9%
28 | Cc1nc(CSc2ccc(Cl)cc2)cc(N2CCOCC2)n1 | 0.76%
29 | COc1c(C)cc(C(=O)C2CCCN(C(=O)c3cc(C)n(C)n3)C2)cc1C (centres undefined) | 5.63%
30 | CCOC(=O)c1c(NC(=O)CCN2CCOCC2)sc(C)c1-c1ccccc1 | 3.54%
31 | CCOC(=O)c1c(NC(=O)/C=C\C(=O)O)sc(C)c1-c1ccccc1 | -6.71%
32 | COc1cc(/C=N/c2oc(C)c(C)c2C#N)cc(Br)c1O | 12%
33 | COCCN(C(=O)COC(=O)CCC(=O)c1ccc(Cl)cc1)c1c(N)n(Cc2ccccc2)c(=O)[nH]c1=O | -11.3%
34 | Cc1csc(NC(=O)CSc2ccc(-c3ccccc3)nn2)n1 | 1.71%
35 | Cc1cc(NC(=O)CSc2ccc(-c3ccccc3)nn2)no1 | -8.31%
36 | COCCNC(=O)c1noc2c1CCc1cc(OC)ccc1-2 | 3.34%
37 | O=C(Nc1ccc(C(F)(F)F)cc1)c1ccc(NC(=O)C2CCCO2)cc1 (centres undefined) | -5.77%
38 | Cc1cccc2sc(NNC(=O)C3=COCCO3)nc12 | 2.71%
39 | CCOC(=O)N1CCN(C(=O)c2cccc(S(=O)(=O)Nc3ccc(Br)cc3)c2)CC1 | 8.88%
40 | CC(NCC(O)COc1ccc2ccccc2c1)c1ccccc1 (centres undefined) | 9.15%
41 | COC(=O)C(C)n1nc(C)n(-c2ccc(C)cc2)c1=O (centres undefined) | -0.27%
42 | CCOC(=O)c1nn(-c2ccc(C)cc2)c(=O)cc1OCC(=O)Nc1ccc(OC)cc1 | 8.61%
43 | Cc1cc(NC(=O)c2cncc(Br)c2)ccc1NC(=O)c1cc2ccccc2o1 | 6.1%
44 | CCC(=O)Nc1ccc(NC(=O)c2ccc3ccccc3c2)cc1 | -4.7%
45 | O=S1(=O)CCOC[C@H](c2ccccc2)N1Cc1ccccc1F | 1.26%
46 | CNC(C)C#Cc1ccc2c(=O)c3ccccc3oc2c1 (centres undefined) | 30%
47 | CNC(C)C#Cc1ccc2c(=O)c3cc(C)c(C)cc3oc2c1 (centres undefined) | 1.51%
48 | CC(C)(C)OC(=O)C[C@@H]1C/C=C\C[C@@H](CC(=O)N(CCO)Cc2ccccc2)C(=O)NC[C@@H](c2ccccc2)OC1=O | 4.78%

Row | Compound | inhibition
49 | CCCCN(C(=O)CC1CCCC1)c1c(N)n(CCCC)c(=O)[nH]c1=O | -14.4%
50 | O=C(NCC1CCCO1)C1c2ccccc2Oc2ccccc21 (centres undefined) | -7.07%
51 | Cc1ccc(N(CC(=O)N2CCc3ccccc3C2)S(C)(=O)=O)cc1 | -1.47%
52 | COc1c(Cl)cnn(-c2ccccc2)c1=O | 6.51%
53 | COc1cc(Cl)nn(-c2ccccc2)c1=O | -13.2%
54 | Cn1c(=O)cc(OCC(=O)NCCCN2CCN(c3cccc(Cl)c3)CC2)c2ccccc21 | 1.78%
55 | C=CCNc1nc(C(=O)OCC(=O)c2ccc(F)cc2)cs1 | -9.37%
56 | CCN(C(=O)Cc1c(C(=O)O)n(C)c2ccccc12)c1cc(OC)ccc1OC | -7.09%
57 | C/C=C(\C)C(=O)Nc1cccc(C2=NOC3(C2)C[C@@H](C(N)=O)N(C(=O)c2cc([N+](=O)[O-])cc([N+](=O)[O-])c2C)C3)c1 (some centres undefined) | -8.05%
58 | C/C=C(/C)C(=O)Nc1cccc(C2=NOC3(C2)C[C@H](C(N)=O)N(C(=O)c2ccccc2)C3)c1 (some centres undefined) | -2.03%
59 | COc1ccc(N2CC(C(=O)N3CCN(Cc4ccc5c(c4)OCO5)CC3)CC2=O)cc1 (centres undefined) | -6.83%
60 | COc1ccc(/C=C2\CCCC3C2=NN(C(=O)CSc2ncn[nH]2)C3c2ccc(OC)cc2)cc1 (centres undefined) | 8.82%
61 | O=c1cc(CNc2cc(C(F)(F)F)cc(C(F)(F)F)c2)nc2sccn12 | 3.54%
62 | COC(=O)CN(c1ccc2c(c1)OCCO2)S(=O)(=O)c1ccccc1 | -5.06%
63 | COc1ccc2c(c1)c(C(C)=O)c(C)n2CCc1ccccc1 | -7.55%
64 | CC(=O)c1c(C)n(Cc2ccccc2)c2ccc(O)cc12 | -1.54%
65 | Cn1cc(CNC(=O)c2cc(COc3ccc4c(c3)CCCC4)on2)cn1 | 7.16%
66 | CN(C)c1oc(/C=C/c2ccccc2)nc1C#N | 2.83%
67 | Cc1ccc(C(=O)NC(C)C2CCCO2)o1 (centres undefined) | -14.8%
68 | Cc1ccc(S(=O)(=O)N2CCCCC2C(=O)N2CCN(C)CC2)cc1 (centres undefined) | -3.69%
69 | CN(C)c1cccc(/C=C(\C#N)c2ccccc2)c1 | 11.4%
70 | CC(C)(C=O)C1=CC(=O)c2ccccc2C1=O | -5.62%
71 | CC1=CC(=O)c2ccccc2C1=O | -6.06% and 0.39%
72 | COc1ccccc1-n1c(CNC(=O)c2ccco2)nnc1SCC(=O)Nc1cc(C)ccc1C | -9.93%

Row | Compound | inhibition
73 | CCCCCCNc1nc(-c2ccc(OC)cc2)c(CCC(=O)O)s1 | 31%
74 | COc1ccc(CCNc2ncnc3c2[nH]c2cc(OC)c(OC)cc23)cc1OC | -4.75%
75 | Cc1ccc2[nH]c3c(NCc4ccccc4)ncnc3c2c1 | 67.8%
76 | COc1ccc(CNc2ncnc3c2[nH]c2ccccc23)cc1 | 59.2%
77 | Fc1ccc2[nH]c3c(NCCN4CCOCC4)ncnc3c2c1 | 1.25%
78 | C=CCn1c(SCC(=O)c2c(N)n(CCC)c(=O)n(C)c2=O)nc2sc(CC)cc2c1=O | 0.69%
79 | CSc1ccc(/C=C/C(=O)OCC(=O)c2ccc[nH]2)cc1 | 5.61%
80 | O=C(O)CC(C(=O)NCc1ccccc1)C1CCCO1 (centres undefined) | -7.82%
81 | COc1cc(NC(=O)c2ccnnc2)cc(C(=O)Nc2cccc(C(F)(F)F)c2)c1 | 42.8%
82 | COc1cc(NC(=O)c2cnc(N)o2)cc(C(=O)Nc2cccc(C(F)(F)F)c2)c1 | 2.04%
83 | Cc1ccc(C)c(N2CCN(S(=O)(=O)c3c(C)[nH]c(C)c3C(=O)N3CCCCC3)CC2)c1 | -4.36%
84 | Cc1cc(C(=O)COc2ccccc2C(N)=O)c(C)n1CC1CCCO1 (centres undefined) | -7.82%
85 | Cc1cc(C(=O)COc2ccccc2C(N)=O)c(C)n1C | -2.03%
86 | O=C(O)/C=C\C(=O)Nc1ccccc1N1CCN(c2ccccc2)CC1 | -0.24%
87 | O=C(CSc1nnc2c(n1)[nH]c1ccccc12)Nc1ccc2c(c1)OCO2 | 0.35%
88 | COc1cc(CC(=O)N/N=C/c2ccc([N+](=O)[O-])cc2)c([N+](=O)[O-])cc1OC | 2.69%
89 | CCSc1nnc(NC(=O)CCCOc2ccc(C)cc2)s1 | 1.29%
90 | CCC(C)NS(=O)(=O)c1ccc(NS(C)(=O)=O)cc1 (centres undefined) | 4.07%
91 | CCC(C)NC(=S)Nc1ccc(F)cc1 (centres undefined) | -4.81%
92 | O=C(Cc1cccs1)NCc1cccc(CNC(=O)Cc2cccs2)c1 | 1.18%
93 | COc1ccc(C2NCc3ccccc3-n3cccc32)cc1 (centres undefined) | -8.78%
94 | N#Cc1ccc(C(=O)NCCCSc2ccccc2)cc1 | -3.48%
